# Pin1 inhibitor: inhibitors of human Pin1. Q13526. Pin1 FP peptide displacement, HiFluor488, 10 min. Potency, µM (highest dose often 115 µM), for the others: at the highest dose activity, negative = inhibition, usual class: inhibitors. actives 0.009% (n = 390,000). AID 504891; active = well fitted inhibition curve with a large enough effect in the polarisation, with a control signal flat, not every such curve was filed as active; inconclusive = small, poorly fitted or top-dose-only effect, or effect the other way, or a change in a side signal; inactive = no such curve, though single readings can be large or run the other way; the % refers to the polarisation; note: % is set by controls: 0 for no effect and ±100 for the full control effect
# Target sequence (Q13526 whole entry, looked up): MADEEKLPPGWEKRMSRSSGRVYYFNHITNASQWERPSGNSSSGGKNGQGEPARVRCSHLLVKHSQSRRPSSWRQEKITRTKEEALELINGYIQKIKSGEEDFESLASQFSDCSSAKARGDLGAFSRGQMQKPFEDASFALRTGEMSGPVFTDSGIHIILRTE
# Nrf2 block: Nrf2 pathway inhibition; A549 ARE-Fluc reporter, luciferase luminescence, 18-24 h; Potency, µM (series often up to 46 µM), for inactives: at the highest dose activity change, negative = inhibition, usual class: inhibitors; actives 2.1% (n = 360,000); AID 504444; note: % is set by controls: 0 for no effect and ±100 for the full control effect; nearly all actives have a fitted effect of over 60% in size
#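 Reporter: ARE-Fluc in A549. Exposure: 18-24 h, 37 °C, 5% CO2, 5% FBS OPTI-MEM. Readouts: fluorescent cytotoxicity (CellTiter-Fluor), then luminescent Nrf2 signal after BugLite.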
# Nrf2 ARE act: activators of Nrf2 (ARE) signaling; AREc32 ARE-luciferase reporter (MCF7-derived line), luminescence, 24 h; Potency, µM (series often up to 46.1 µM), for the others: at the top dose activation, actives largely listed as activators; actives 0.31% (n = 410,000); AID 624171; note: % of control where 0% means no effect; nearly all actives have a fitted effect of over 65% in size
#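 Luminescent ARE reporter assay in AREc32_Fluc cells: overnight plating at 37 deg C, 24 hr compound incubation, Steady-Glo added, 30 min RT before reading.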
# A549 viability: A549 cytotoxicity, counter-screen for Nrf2 inhibitors | actives 0.16% (n = 390,000) | Potency, µM (titrated, usually from 46 µM), without a hit: at the top dose activity change, negative = cytotoxicity, usual class: inhibitors | A549 ARE-Fluc cells, CellTiter-Fluor viability, 18-24 h; note: % is set by controls: 0 for no effect and ±100 for the full control effect
#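 A549 ARE-Fluc cells in 5% FBS OPTI-MEM, 5000 cells/well, rested 2 h then exposed to compounds in concentration-response for 18-24 h at 37 °C. Viability by CellTiter-Fluor fluorescence (Ex 405/Em 525) after 30 min; luciferase luminescence (BugLite, 15 min, RT) read afterwards.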
# * hit, by the source's call; ? = inconclusive; . = no result shown; [ ] = another dose, or the depositor's remark. The list is not random: actives were taken first. Their share in the collection is about 2.2%. Unless noted, calls come from the whole dose curve; as a rule, active = well fitted curve in the direction sought with a large enough effect; inconclusive = small, poorly fitted or top-dose-only effect, or another doubt; inactive = no such curve, though single readings can be large; an effect the other way counts as inactive or inconclusive. Potency is the fitted concentration of half-maximal effect.
SMILES,Pin1 inhibitor,Nrf2 block,Nrf2 ARE act,A549 viability
N#Cc1nc(NCCCCO)nc(Nc2ccccc2)n1,-1%,-28%,.,-15%
CC(C)Sc1ncc(Cl)c(C(=O)Nc2nc3ccc(S(C)(=O)=O)cc3s2)n1,2%,-2%,0%,?
CCOC(=O)c1c(C)oc2c1c(C=NCCO)c(O)c1ccccc12,6%,15µM*,1%,23µM*
COc1ccc(OC)c(C(=O)COC(=O)c2ccccc2O)c1,5%,0%,13µM*,-2%
C=CC(=O)Nc1cccc(Oc2ccnc3[nH]ccc23)c1,?,-11%,9%,?
COc1ccc(C(=O)Oc2c(Sc3ccc(C)cc3)c(C)nn2C(C)(C)C)c(OC)c1,-1%,1%[9.27 µM],-1%,0%
CNc1sc(C(=O)c2ccccc2F)c(N)c1-c1nc2ccccc2s1,6%,?,10µM*,-15%
CCOCCCn1c(C)nc2c(c1=O)c1nc3ccccc3nc1n2CCC1=CCCCC1,19%,13µM*,0%,?
O=C(CN1C(=O)COc2ccccc21)N1CCCc2ccccc21,0%,23µM*,0%,?
Cc1ccc(S(=O)(=O)N2CCN(C(=O)CNC(=O)c3ccc(Cl)cc3)CC2)cc1,5%,21µM*,1%,0%
CC(=O)N1CCc2cc(S(=O)(=O)NC(Cc3ccccc3)C(=O)NCc3ccccc3)ccc21 (stereo not drawn),0%,3%,0%,2%
CCCCN(CCCC)S(=O)(=O)c1ccc(NC(=O)c2cccs2)cc1,-7%,18µM*,4%,?
O=C(CCc1nnc2n(Cc3ccccc3Cl)c(=O)c3ccccc3n12)Nc1ccccc1,-1%,2%,0%,-9%
CCOC(=O)N1CCC(N(C(=O)Nc2ccc(Cl)c(Cl)c2)C(C)CC)CC1 (stereo not drawn),3%,15µM*,4%,?
COc1ccc([N+](=O)[O-])cc1NC(=O)C(C)c1ccccc1 (stereo not drawn),-2%,-13%,11%,13%
COc1ccc(/C=C(/C#N)C(=O)Nc2ccccc2C)cc1C(=O)O,-7%,-15%,3%,0%
CCSC(=S)c1c(C)[nH]n(-c2ccccc2)c1=O,-9%,?,3%,?
Cc1ccc(CNC(=O)C(=O)NCCC2CCCCN2S(=O)(=O)c2ccc(C)cc2)cc1 (stereo not drawn),-2%,?,4%,9%
CC(=O)C1CCN(c2ncc(-c3cccc(N(C)C)c3)s2)CC1,-1%,.,.,.
Cc1ccc(-c2c(C)n3c4c(=O)n(C)c(=O)n(C)c4nc3n2-c2cccc(O)c2)cc1,-2%,?,0%,-17%
Cc1ccc(S(=O)(=O)N(Cc2ccccc2)c2ccccc2C(=O)Nc2ccccc2C(=O)NCc2ccco2)cc1,15%,-20%,3%,2%
CN(C)S(=O)(=O)c1cccc(NC(=O)Cc2ccc(-c3ccccc3)cc2)c1,39%,13µM*,3%,?
Cn1cccc1CC(=O)N/N=C/c1cccc2ccccc12,14%,4%,9%,-2%
CCOC(=O)N1CCN(C(=O)c2ccc3c(c2)N(Cc2cccc(Cl)c2)C(=O)c2ccccc2S3=O)CC1 (stereo not drawn),-7%,21µM*,0%,?
COc1ccc(-c2noc(N3CCN(c4cccc(Cl)c4)CC3)n2)cc1OC,0%,23µM*,0%,-5%
SMILES,Pin1 inhibitor,Nrf2 block,Nrf2 ARE act,A549 viability
CCOc1ccc(NC(=O)c2nn(C)c3c2COc2ccccc2-3)cc1,2%,4%,8%,8%
Cc1ccc(-c2nc(NC(=O)c3cc(C(C)(C)C)nn3C)sc2C)cc1Cl,-13%,21µM*,0%,-5%
c1csc(C2=Nn3c(nnc3-c3ccncc3)SC2)c1,11%,16µM*,3%,-4%
NS(=O)(=O)c1ccc(CCNC(=O)c2ccc([N+](=O)[O-])s2)cc1,1%,9.2µM*,4%,?
CC(=O)NC(c1ccccc1)c1cc([N+](=O)[O-])c2cccnc2c1O (stereo not drawn),8%,15µM*,-1%,?
O=S(Cc1ccc(Br)cc1)Cc1nnc(SCc2ccc(Cl)cc2)n1-c1ccccc1 (stereo not drawn),1%,16µM*,3%,?
CCOc1cc(C(=O)Nc2ccc(-c3nc4ccccc4s3)cc2Cl)cc(OCC)c1OCC,5%,.,8%,1%
CC(=O)N1CCc2cc(Br)cc(S(=O)(=O)CCC(=O)N3CCN(c4ccc(F)cc4)CC3)c21,-3%,-5%[9.27 µM],0%,0%
Cc1cc(C)c2nc(C(F)(F)F)nc(N3CC(C)OC(C)C3)c2c1 (stereo not drawn),?,-3%,0%,11%
Cc1cc(-c2ccc(S(=O)(=O)N3CCN(c4ccc(Cl)cc4)CC3)s2)on1,11%,?,-1%,16%
O=C(Nc1ccc(Cc2ccncc2)cc1)C1CC1,-4%,9%,0%,1%
COc1cc(-c2nnc3sc(C4CCCCC4)nn23)cc(OC)c1OC,?,13µM*,0%,0%
Cc1ccc(C)c(N2CCN(C(=O)c3ccc(Cn4c(=O)[nH]c5ccccc5c4=O)cc3)CC2)c1,0%,7.3µM*,-1%,-22%
Nc1nncn1C(=O)c1ccccc1Cl,-1%,-29%,0%,-7%
COc1ccccc1-c1ccc(/C=C2/C=C(C)OC2=O)o1,?,?,14%,6%
COc1ccc(C2Nc3ccccc3C(=O)N2Cc2ccccc2)cc1COc1ccc(F)cc1 (stereo not drawn),-4%,-12%,.,8%
Cc1ccc(NC(=O)c2ccc(=O)[nH]n2)cc1S(=O)(=O)Nc1ccc(SC(F)F)cc1,11%,21µM*,4%,-11%
CC1CCN(S(=O)(=O)c2ccc3nc(-c4ccccn4)cc(C(=O)NCCN(C)Cc4ccccc4)c3c2)CC1,2%,-8%,0%,4%
CCN(C(=O)CN1C(=O)S/C(=C\c2ccc(Cl)cc2)C1=O)C1CCS(=O)(=O)C1 (stereo not drawn),-6%,-6%,0%,-6%
CN=c1sc2c(n1C)C(=O)c1ccccc1C2=O,-6%,21µM*,6%,?
CCOc1cc(CNCc2ccc(C(=O)O)cc2)ccc1OC,-1%,6%,-1%,-1%
CCOc1ccccc1CNC(=O)Cn1nc(C)c2c(C)n(-c3ccc(C)cc3)nc2c1=O,118%,9.2µM*,9%,1%
COc1cccc(C2c3c(ncn(-c4cccc(C#N)c4)c3=N)Oc3ccc4ccccc4c32)c1 (stereo not drawn),19%,?,.,-1%
CC1CCc2c(nc3ncnn3c2N2CCN(c3ccccc3F)CC2)C1 (stereo not drawn),-7%,-10%,0%,-15%
CS(=O)(=O)Nc1ccc(C2=NN(C(=O)c3cccc(F)c3)C(c3cccs3)C2)cc1 (stereo not drawn),-3%,18µM*,3%,?
Cn1c(CN2CCCCC2)nc2cc(NC(=O)c3cccc(Br)c3)ccc21,0%,1.3µM*,-1%,-16%

# Screens: PubChem, National Center for Advancing Translational Sciences (NCATS)
